Pf Dd2 growth: inhibitors of Plasmodium falciparum Dd2 growth. P. falciparum Dd2 growth, SYBR Green, 72 h; stronger effect = lower value. actives 2.3% (n = 94,000). activity change, % at 10 µM; in the data active means activity change below about -80%; inconclusive means no clear call, values can overlap the other calls
T cruzi growth-1: T. cruzi proliferation inhibition | T. cruzi beta-gal in NIH3T3, GalScreen luminescence, 90 h | AID 624255 | actives 5.9% (n = 77,000) | inhibition, % at 8.34 µM;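 active means mean inhibition above about 93%, with at least 55% of replicates each passing it, limit read from the data, passing the limit was not always enough; inconclusive means only one of those two conditions holds; inactive means neither condition holds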
C diff growth: inhibitors of Clostridium difficile growth; growth activity, negative = inhibition, % at 16 µg/mL (by protocol); Clostridium difficile clinical isolate growth, OD600, 24 h; stronger effect = lower value; actives 0.25% (n = 86,000);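 active means mean growth activity at or below -80% and every replicate also at or below -80%; inconclusive means mean at or below -80% but some replicate above -80%; inactive means mean growth activity above -80%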;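 further: 0% = DMSO wells and -100% = levofloxacin 16 µg/mL wells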
T cruzi growth-2: blocks T. cruzi growth in NIH3T3 host cells | shares compounds with T cruzi growth-1 | T. cruzi beta-gal in NIH3T3, GalScreen luminescence, 90 h | inhibition, % at 8.35 µM | actives 72% (n = 5,600) | AID 651739;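 active means mean replicate inhibition above about 95% and at least 55% of replicates individually reaching it, limit read from the data; inconclusive means only one of the two criteria is met; inactive means neither criterion is met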
T cruzi growth-3: blocks T. cruzi growth in NIH3T3 host cells; actives 21% (n = 5,600); AID 651740; T. cruzi beta-gal in NIH3T3, GalScreen luminescence, 90 h; inhibition, % at 2.09 µM; shares compounds with T cruzi growth-1;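 active means mean inhibition above about 95%, with at least 55% of replicates also reaching it, limit read from the data; inconclusive means meets just one of the two conditions; inactive means meets neither condition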;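 further: plate controls were neutral control median for no effect and positive control median for full effect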
3T3 cytotox: cytotoxicity in mouse NIH/3T3 fibroblasts; cytotoxicity (signal decrease), % at 8.35 µM; shares compounds with T cruzi growth-1; NIH/3T3 viability, CellTiter-Glo ATP luminescence, 90 h; actives 14% (n = 5,600);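 active means mean signal decrease across replicates above about 35% based on untreated-well scatter, with enough replicates individually passing, limit read from the data; inconclusive means no rule stated though some were filed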;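 further: 0% = median of neutral control wells and 100% = median of positive control wells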
NIH3T3 tox 2: kills mouse NIH/3T3 fibroblasts; shares compounds with T cruzi growth-1; NIH/3T3 viability, CellTiter-Glo ATP luminescence, 90 h; inhibition, % at 24.9 µM; actives 56% (n = 5,600);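 active means mean loss of cell viability signal at or above a set limit, and enough replicates individually reaching it; inconclusive means meets only the mean limit or only the replicate share; inactive means meets neither condition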;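 further: 0% = median of neutral control wells and 100% = median of positive control wells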
Starred values were filed as active, the others as inactive; ? = inconclusive; · = no result shown; ! = not active in a repeat. The list is not random: actives were taken first. Their share in the collection is about 6.7%.

SMILES	Pf Dd2 growth	T cruzi growth-1	C diff growth	T cruzi growth-2	T cruzi growth-3	3T3 cytotox	NIH3T3 tox 2
CC=Cc1ccc2n(c1=O)C[C@H]1[C@H](CO)[C@@H](C(=O)NCc3ccccc3F)N(CCC)[C@@H]21 (mixture of isomers)	·	46	4	·	·	·	·
COCC(=O)Nc1ccc2c(c1)C(=O)N(C)C[C@H](OC)[C@H](C)CN(Cc1ccccc1OC)[C@@H](C)CO2	11	-11	-1	·	·	·	·
C[C@H](CO)N1C[C@H](C)[C@@H](CN(C)Cc2ccccc2)OCCCC[C@H](C)Oc2ccc(N(C)C)cc2C1=O	-13	100*!	-3	32	1	-9	-3
COc1ccc(NC(=O)Nc2ccc3c(c2)C(=O)N([C@H](C)CO)C[C@@H](C)[C@@H](CN(C)S(=O)(=O)c2ccc(OC)cc2)OCCCC[C@H](C)O3)cc1	-19	-60	0	·	·	·	·
C[C@@H]1CCCCO[C@@H](CN(C)S(=O)(=O)c2ccc(F)cc2)[C@@H](C)CN([C@H](C)CO)C(=O)c2cc(NC(=O)Nc3ccc4c(c3)OCO4)ccc2O1	-75	35	9	·	·	·	·
CN(C)CCCNC(=O)C[C@@H]1C=C[C@H](NS(=O)(=O)c2ccccc2)[C@@H](CO)O1	-48	24	·	·	·	·	·
Cc1ccccc1-c1ccc([C@@H]2[C@H](CO)N3CCCCN(C(=O)NC4CCCC4)C[C@@H]23)cc1	-32	118*	40	106*	90	25	105*
CN(C)C(=O)C[C@H]1CC[C@H](NC(=O)C2CCC2)[C@H](CO)O1	0	43	-3	·	·	·	·
C[C@@H]1CN([C@@H](C)CO)C(=O)Cc2cc(N(C)C)ccc2O[C@H]1CN(C)Cc1ccc(Oc2ccccc2)cc1	5	111*	7	91	115*	7	106*
CS(=O)(=O)N1CCCCN2[C@H](C1)[C@H](c1ccc(C#Cc3ccccn3)cc1)[C@@H]2CO	17	112*	1	96*	39	5	-6
O=C(C[C@H]1CC[C@H]2[C@@H](COC[C@H](O)CN2Cc2cc(F)ccc2F)O1)NCc1ccc(Cl)cc1	-50	?	13	40	11	3	17
C[C@@H]1CCCCO[C@@H](CN(C)CC2CCCCC2)[C@@H](C)CN([C@@H](C)CO)C(=O)c2cc(NC(=O)Cc3ccccc3)ccc2O1	-49	58	22	·	·	·	·
C[C@@H]1CCCCO[C@@H](CN(C)C(=O)Nc2ccccc2)[C@H](C)CN([C@@H](C)CO)C(=O)c2cc(NC(=O)Nc3ccc4c(c3)OCO4)ccc2O1	13	33	5	·	·	·	·
CC(C)NC(=O)N1[C@H](CO)[C@H](c2ccccc2)[C@@H]1CNCc1ccccc1	-54	·	1	·	·	·	·
O=C(CN1CCOCC1)N1CCCCN2[C@@H](CO)[C@@H](c3ccc(C#Cc4ccccc4F)cc3)[C@@H]2C1	7	107*	4	98*	60	?	100*
CC(C)NC(=O)Nc1ccc2c(c1)C(=O)N([C@@H](C)CO)C[C@@H](C)[C@H](CN(C)Cc1ccc3c(c1)OCO3)OCCCC[C@H](C)O2	-52	18	-1	·	·	·	·
CC(C)(O)C#Cc1ccc([C@H]2[C@H](CO)N3CCCCN(C(=O)c4ccc(F)cc4)C[C@@H]23)cc1	-94*	122*	12	?	-11	13	20
COc1cccc(S(=O)(=O)Nc2ccc3c(c2)[C@H]2C[C@H](CC(=O)NCc4cccc(F)c4)O[C@@H](CO)[C@H]2O3)c1	-38	?	3	82	12	-10	-12
CCCNC(=O)N1CC2(CN(S(=O)(=O)c3cccc(OC)c3)C2)c2c(n(C)c3cc(OC)ccc23)[C@@H]1CO	38	·	·	·	·	·	·
O=C(c1cccnc1)N1CCCCN2[C@H](CO)[C@@H](c3ccc(C#Cc4ccccn4)cc3)[C@H]2C1	34	38	2	·	·	·	·
CCCC#Cc1ccc([C@@H]2[C@H]3CN(C(=O)c4ccc5c(c4)OCO5)CCCCN3[C@H]2CO)cc1	-34	94	7	·	·	·	·
C/C=C/c1ccc([C@H]2[C@@H](CO)N(Cc3ccccn3)[C@H]2CNC(=O)CC)cc1	-2	32	-7	·	·	·	·
C[C@@H]1CCCCO[C@H](CN(C)Cc2ccc3c(c2)OCO3)[C@@H](C)CN([C@@H](C)CO)C(=O)c2cc(NC(=O)Nc3ccccc3)ccc2O1	-78	68	23	·	·	·	·
C[C@@H]1CN([C@@H](C)CO)C(=O)Cc2cc(NS(=O)(=O)c3ccc(Cl)cc3)ccc2O[C@H]1CN(C)Cc1ccc(-c2ccccc2)cc1	-49	32	·	·	·	·	·
C[C@H](CO)N1C[C@H](C)[C@@H](CN(C)Cc2ccc(-c3ccccc3)cc2)Oc2c(NC(=O)C3CCOCC3)cccc2C1=O	-32	45	21	·	·	·	·
SMILES	Pf Dd2 growth	T cruzi growth-1	C diff growth	T cruzi growth-2	T cruzi growth-3	3T3 cytotox	NIH3T3 tox 2
C[C@H](CO)N1C[C@H](C)[C@@H](CN(C)Cc2ccccc2)Oc2cc(C#C[C@@H](C)O)ccc2S1(=O)=O	-28	34	-6	·	·	·	·
CO[C@H]1CC[C@@H]2CCN(C)C(=O)CC3(CCCCC3)CN(C)C(=O)c3cccc(C#N)c3OC[C@H]1O2	·	-28	23	·	·	·	·
C[C@@H]1CN([C@@H](C)CO)C(=O)c2cc(-c3cncnc3)cnc2O[C@@H]1CN(C)C(=O)CN1CCOCC1	11	·	-4	·	·	·	·
CC(C)CC#Cc1ccc([C@@H]2[C@@H](CO)N3CCCCN(C(=O)Nc4ccccc4)C[C@H]23)cc1	-31	?	-79	94	84	59*	106*
Cc1ccc(S(=O)(=O)Nc2ccc3c(c2)C(=O)N([C@@H](C)CO)C[C@@H](C)[C@@H](CN(C)C(=O)Nc2ccc4c(c2)OCO4)OCCCC[C@@H](C)O3)cc1	-68	·	8	·	·	·	·
CCCN(C)C[C@@H]1Oc2cc(C#CC(C)C)ccc2S(=O)(=O)N([C@@H](C)CO)C[C@H]1C	-48	102*	-1	111*	91	10	104*
CO[C@H]1CN(C)C(=O)c2cc(NC(C)=O)ccc2OC[C@H](C)N(CCc2ccccc2)C[C@@H]1C	-15	3	-2	·	·	·	·
C[C@@H]1CN([C@H](C)CO)C(=O)CCCn2cc(nn2)CO[C@H]1CN(C)C(=O)c1ccc2ccn(C)c2c1	1	?	3	-1	-6	-15	-17
O=C(C[C@H]1CC[C@@H]2[C@H](COC[C@@H](O)CN2S(=O)(=O)c2ccccc2)O1)Nc1ccc(-c2ccccc2)cc1	-26	69	·	·	·	·	·
C[C@@H]1CN([C@@H](C)CO)C(=O)c2cc(/C=C/c3ccccc3)cnc2O[C@@H]1CN(C)Cc1ccc2c(c1)OCO2	-78	104*	32	103*	72	18	104*
COc1ccc(C#Cc2ccc([C@H]3[C@H]4CN(C(=O)Nc5ccccc5F)CCCCN4[C@H]3CO)cc2)cc1	-56	120*	-8	106*	60	29	33*
Cc1ccc(S(=O)(=O)Nc2ccc3c(c2)C(=O)N([C@@H](C)CO)C[C@H](C)[C@H](CN(C)S(=O)(=O)c2ccc(Cl)cc2)OCCCC[C@@H](C)O3)cc1	-86*	99*	8	102*	113*	7	47*

Screening data from PubChem.
